Our source for the Potency and outcome values is PubChem BioAssay (Tox21).

Experiment [1] in a line: Nuclear factor erythroid 2-related factor 2/antioxidant responsive element (Nrf2/ARE) small molecule agonists: qHTS cell viability counter screen in human keratinocytes (AID 1919968; active = well fitted curve in the direction sought with a large enough effect in the repeat runs; an effect the other way counts as inactive or inconclusive; note: nearly all actives have a fitted effect of over 55% in size; note: potency is the fitted concentration of half-maximal effect). Put shortly: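 Cells of the KeratinoSens line were plated at 1,500 per well and left for 5 h before compound transfer from DMSO stocks. After a 23 h incubation (37 C, 5% CO2), CellTiter-Fluor was added. Signal was taken as fluorescence intensity 1 h later.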
A general note: In qHTS, concentration-response curves come from the screen itself.

Experiment [2] can be described thus: Nuclear factor erythroid 2-related factor 2/antioxidant responsive element (Nrf2/ARE) small molecule agonists: luciferase reporter gene qHTS assay in human keratinocytes (AID 1919969). Note: nearly all actives have a fitted effect of over 35% in size. Note: potency is the fitted concentration of half-maximal effect. Background: Reporter assays use an easily measured gene product as a stand-in for the process of interest.
For experiment [3], the target named is KiSS-1 receptor (Homo sapiens) (UniProt Q969F8). Nature of the experiment: Human kisspeptin (KISS1R) small molecule agonists, calcium flux assay in KISS1R-HEK293 cells (AID 1920064; active = well fitted curve in the direction sought with a large enough effect in the repeat runs; an effect the other way counts as inactive or inconclusive). In outline:
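Cell line: HEK293, stable human KISS1R. Dye loading 1 h at 37 C after 18 h culture. Read: kinetic fluorescence, 480/540 nm, 3 min at 1 s intervals.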
A general note: Calcium assays in cells follow changes in intracellular calcium, usually with a dye or a luminescent sensor.

A short description of experiment [4]: G protein-coupled receptor (GPCR) small molecule agonists, calcium flux assay: HEK293 wild type cell line counter screen (AID 1920065). Put shortly:
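Tox21 10K compounds, 15 concentrations each in triplicate, pin-transferred in DMSO onto dye-loaded cells; kinetic read at 480/540 nm for 3 min, 1 s intervals.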

A short description of experiment [5]: p53 small molecule agonists, cell-based qHTS assay with human liver microsomes (AID 1963577).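 Note: p53 response element beta-lactamase reporter cells with liver microsomes plus NADPH.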 Put shortly:
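Reporter activation was measured by LiveBLAzer fluorescence intensity in p53RE-bla cells, which had been exposed to compounds for 16 h at 37 C alongside 0.5 mg/mL human liver microsomes and 0.5 mg/mL NADPH (final concentrations).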

A short description of experiment [6]: p53 small molecule agonists, cell-based qHTS assay with rat liver microsomes (AID 1963578). In outline:
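Compound in DMSO added to p53RE-bla cells 5 h post-plating; rat microsomes/NADPH 0.5 mg/mL final; 16 h, 37 C; LiveBLAzer 2 h RT.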

Experiment [7] is described as follows: p53 small molecule agonists, cell-based qHTS assay with human liver microsomes: qHTS cell viability counter screen (AID 1963579). Note: nearly all actives have a fitted effect of over 45% in size. Put shortly: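 HLM-supplemented (0.5 mg/mL final) and NADPH-supplemented (0.5 mg/mL final) p53RE-bla cultures, 4,000 cells per well, were dosed with compounds in DMSO for 16 h at 37 C; luminescent ATP detection (CellTiter-Glo, 30 min, room temperature) quantified surviving cells.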

Experiment [8] in a line: p53 small molecule agonists, cell-based qHTS assay with rat liver microsomes: qHTS cell viability counter screen (AID 1963580). Note: nearly all actives have a fitted effect of over 45% in size. Put shortly: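 Counter screen for cytotoxicity under metabolic activation: rat liver microsomes and NADPH, 0.5 mg/mL final each, added with compounds to p53RE-bla HCT-116 cells; 16 h at 37 C, then ATP luminescence read.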
Experiment [9] in a line: p53 small molecule agonists, cell-based qHTS assay: qHTS cell viability counter screen (AID 1963581). Note: nearly all actives have a fitted effect of over 45% in size. Put shortly: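 ATP content measured by luminescence in HCT-116 p53RE-bla cells treated 16 h at 37 C, same wells as the reporter screen.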
The nature of experiment [10]: p53 small molecule agonists, cell-based qHTS assay (AID 1963582; active = well fitted activation curve with a large enough effect in the signal ratio in the repeat runs, not every such curve was filed as active; the % refers to the signal ratio). Put shortly: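 16 h compound exposure (37 C) of p53 response element–bla cells, preceded by 5 h recovery at 37 C/5% CO2; read-out via LiveBLAzer B/G FRET substrate, 2 h RT, fluorescence intensity.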
For experiment [11], the target named is 5-hydroxytryptamine receptor 2A (Homo sapiens) (UniProt P28223). In words: 5-hydroxytryptamine receptor 2A (HTR2A) small molecule antagonists, cell-based qHTS assay (AID 1963586). Note: nearly all actives have a fitted effect of over 45% in size. Put shortly:
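CHO cells stably expressing human HTR2A were plated for 18 h at 37 C, then loaded with calcium dye for 1 h. Compounds were preincubated 5 min at room temperature before DOI (4 nM solution) was added. Kinetic fluorescence was read for 3 min.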

For experiment [12] the target is unchanged. In words: 5-hydroxytryptamine receptor 2A (HTR2A) small molecule agonists, cell-based qHTS assay (AID 1963587). Note: nearly all actives have a fitted effect of over 30% in size. Put shortly: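 HTR2A-CHO cells, plated 18 h at 37 C/5% CO2, dye-loaded 1 h at 37 C; compounds in DMSO added by pin tool (agonist mode). Intracellular calcium flux read as kinetic fluorescence on FDSS over 2 min at 1 s intervals.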
Experiment [13] addresses Muscarinic acetylcholine receptor M1 (Homo sapiens) (UniProt P11229). Nature of the experiment: Cholinergic receptor muscarinic 1 (CHRM1) small molecule antagonists, cell-based qHTS assay (AID 1963588). Note: nearly all actives have a fitted effect of over 40% in size. Put shortly: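 Compounds were tested at 15 concentrations in three independent runs. Dye-loaded CHRM1-CHO cells were exposed 5 min at room temperature before stimulation by acetylcholine added at 50nM. Intracellular calcium was read kinetically on FDSS for 3 min.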

Experiment [14] has the same target. Nature of the experiment: Cholinergic receptor muscarinic 1 (CHRM1) small molecule agonists, cell-based qHTS assay (AID 1963589). Note: nearly all actives have a fitted effect of over 35% in size. In outline:
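Homogeneous fluorescence calcium flux, agonist mode. Human M1-expressing CHO cells; compound dosed at 15 concentrations, three independent runs; signal sampled every 1 sec.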

Experiment [15] can be described thus: cAMP Responsive Elements (CRE) small molecule agonists, cell-based qHTS assay (AID 1963590). Put shortly:
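HEK 293T cells stably bearing CRE-bla were plated at 2,000 cells per well and rested 18 h. Compounds, positive controls or DMSO were added for 3 h at 37 C. LiveBLAzer B/G substrate was then loaded for 2 h at room temperature.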

Experiment [16] in a line: cAMP Responsive Elements (CRE) small molecule antagonists, cell-based qHTS assay (AID 1963591; active = well fitted inhibition curve with a large enough effect in the signal ratio in the repeat runs, not every such curve was filed as active; the % refers to the signal ratio). In outline:
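First, CRE-bla HEK293T cells settled 18 h at 37 C. Next, compound and 0.25 uM final NKH477 were applied for 3 h. Last, LiveBLAzer B/G substrate was loaded for 2 h at room temperature.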

The target of experiment [17] is Beta-2 adrenergic receptor (Homo sapiens) (UniProt P07550). Nature of the experiment: Adrenergic beta2 receptor (ADRB2) small molecule antagonists, cell-based qHTS assay (AID 1963592). Note: series mostly up to about 92 µM; nearly all actives have a fitted effect of over 50% in size. In outline:
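Assay format: CHO-ADRB2 cells, 18-20hr seeding at 37C/5% CO2, then compound plus 1nM isoproterenol agonist mix for 0.5hr RT. Homogeneous time-resolved fluorescence cAMP detection after 1hr, expressed as 665/615 nm ratio.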

Experiment [18] deals with D(2) dopamine receptor (Homo sapiens) (UniProt P14416). In words: Dopamine D2 receptor (DRD2) small molecule agonists, cell-based qHTS assay (AID 1963594). Note: nearly all actives have a fitted effect of over 35% in size. Put shortly: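 HEK293 cells stably expressing DRD2 were cultured 24 h at 37 C, then given Ro20-1724 (0.1 mM final) and compounds for 10 min at room temperature. NKH477 (200nM) was then added for 30 min. cAMP was read by HTRF.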

The target is the same in experiment [19]. Nature of the experiment: Dopamine D2 receptor (DRD2) small molecule antagonists, cell-based qHTS assay (AID 1963595; active = well fitted inhibition curve with a large enough effect in the signal ratio in the repeat runs, with a control signal flat; the % refers to the signal ratio). Put shortly: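 Human DRD2 antagonist qHTS measuring cAMP by HTRF. The cells are exposed to compound for 10 min, then to NKH477 (200 nM) and quinpirole (12 nM) for 30 min at RT, with Ro20-1724 (0.1 mM) present throughout.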
The target of experiment [20] is Gonadotropin-releasing hormone receptor (Homo sapiens) (UniProt P30968). In words: Human gonadotropin-releasing hormone receptor (GnRHR) small molecule agonists, calcium flux assay in GnRHR-HEK293 cells (AID 1920063). Note: nearly all actives have a fitted effect of over 35% in size. Put shortly: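 Compounds dissolved in DMSO are pin-transferred onto dye-loaded GnRHR-HEK293 cells, which were seeded 18 h before at 37 C/5% CO2. Calcium signal is read as fluorescence intensity at 1 s intervals for 3 min.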

A number with no mark means an inactive call. Results filed as inconclusive are left out. Active and inactive are the calls of the source. Unless noted, calls come from the whole dose curve.

Sequence of Muscarinic acetylcholine receptor M1 (Homo sapiens) (P11229 whole entry, looked up): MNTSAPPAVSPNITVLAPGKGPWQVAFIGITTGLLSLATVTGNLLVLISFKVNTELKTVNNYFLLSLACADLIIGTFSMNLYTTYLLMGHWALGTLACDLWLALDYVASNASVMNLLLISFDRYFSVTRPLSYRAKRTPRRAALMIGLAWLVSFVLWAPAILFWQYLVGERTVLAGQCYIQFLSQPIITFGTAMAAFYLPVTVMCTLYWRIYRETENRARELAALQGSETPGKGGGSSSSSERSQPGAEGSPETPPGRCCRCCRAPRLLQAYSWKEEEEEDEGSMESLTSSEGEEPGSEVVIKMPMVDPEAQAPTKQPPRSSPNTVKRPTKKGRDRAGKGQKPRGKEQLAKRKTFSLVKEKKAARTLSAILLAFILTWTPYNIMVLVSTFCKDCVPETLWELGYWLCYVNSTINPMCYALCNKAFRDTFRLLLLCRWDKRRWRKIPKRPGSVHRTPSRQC
Sequence of Beta-2 adrenergic receptor (Homo sapiens) (P07550 whole entry, looked up): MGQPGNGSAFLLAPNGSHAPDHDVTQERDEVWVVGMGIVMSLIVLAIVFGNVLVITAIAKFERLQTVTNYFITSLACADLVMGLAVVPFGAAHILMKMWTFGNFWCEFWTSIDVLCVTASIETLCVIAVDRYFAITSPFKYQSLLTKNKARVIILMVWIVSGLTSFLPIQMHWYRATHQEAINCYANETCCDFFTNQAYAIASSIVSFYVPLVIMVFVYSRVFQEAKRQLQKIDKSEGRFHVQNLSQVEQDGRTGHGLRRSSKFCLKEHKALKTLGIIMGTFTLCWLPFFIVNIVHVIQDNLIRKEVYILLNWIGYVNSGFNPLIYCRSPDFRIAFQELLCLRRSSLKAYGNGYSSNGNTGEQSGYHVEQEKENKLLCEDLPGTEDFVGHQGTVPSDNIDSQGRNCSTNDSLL
Sequence of D(2) dopamine receptor (Homo sapiens) (P14416 whole entry, looked up): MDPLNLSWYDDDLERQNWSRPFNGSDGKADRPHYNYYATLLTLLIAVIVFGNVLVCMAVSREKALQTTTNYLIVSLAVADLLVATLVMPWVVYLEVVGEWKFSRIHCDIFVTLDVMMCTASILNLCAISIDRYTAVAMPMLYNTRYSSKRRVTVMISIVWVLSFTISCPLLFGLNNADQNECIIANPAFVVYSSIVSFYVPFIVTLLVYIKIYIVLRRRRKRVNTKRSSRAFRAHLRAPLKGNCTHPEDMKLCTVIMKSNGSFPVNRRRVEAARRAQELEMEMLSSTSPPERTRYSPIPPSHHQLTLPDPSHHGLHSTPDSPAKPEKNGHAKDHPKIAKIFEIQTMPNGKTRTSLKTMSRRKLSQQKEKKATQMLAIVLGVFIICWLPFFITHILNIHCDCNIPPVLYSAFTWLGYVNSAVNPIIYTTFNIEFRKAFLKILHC
Sequence of Gonadotropin-releasing hormone receptor (Homo sapiens) (P30968 whole entry, looked up): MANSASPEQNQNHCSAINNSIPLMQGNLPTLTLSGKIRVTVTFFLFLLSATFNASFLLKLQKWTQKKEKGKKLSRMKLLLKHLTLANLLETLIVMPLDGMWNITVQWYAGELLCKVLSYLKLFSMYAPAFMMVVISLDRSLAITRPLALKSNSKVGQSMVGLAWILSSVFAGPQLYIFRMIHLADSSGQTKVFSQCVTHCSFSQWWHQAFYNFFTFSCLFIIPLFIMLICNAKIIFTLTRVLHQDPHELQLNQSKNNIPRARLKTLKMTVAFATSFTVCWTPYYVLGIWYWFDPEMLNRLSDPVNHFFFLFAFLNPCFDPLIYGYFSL
Sequence of 5-hydroxytryptamine receptor 2A (Homo sapiens) (P28223 whole entry, looked up): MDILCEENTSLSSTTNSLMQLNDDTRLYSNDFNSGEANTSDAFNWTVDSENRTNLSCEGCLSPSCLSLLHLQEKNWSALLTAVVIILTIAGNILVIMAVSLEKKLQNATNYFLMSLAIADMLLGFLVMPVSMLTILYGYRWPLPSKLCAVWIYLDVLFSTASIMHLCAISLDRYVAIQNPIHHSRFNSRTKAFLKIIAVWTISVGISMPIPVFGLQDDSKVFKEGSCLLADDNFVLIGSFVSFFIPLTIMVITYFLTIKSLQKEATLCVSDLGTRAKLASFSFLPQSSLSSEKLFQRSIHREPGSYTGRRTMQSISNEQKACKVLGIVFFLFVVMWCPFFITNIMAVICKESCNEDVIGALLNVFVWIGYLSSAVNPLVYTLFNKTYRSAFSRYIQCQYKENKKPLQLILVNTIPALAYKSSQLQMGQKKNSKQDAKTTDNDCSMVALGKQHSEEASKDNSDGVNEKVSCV
Sequence of KiSS-1 receptor (Homo sapiens) (Q969F8 whole entry, looked up): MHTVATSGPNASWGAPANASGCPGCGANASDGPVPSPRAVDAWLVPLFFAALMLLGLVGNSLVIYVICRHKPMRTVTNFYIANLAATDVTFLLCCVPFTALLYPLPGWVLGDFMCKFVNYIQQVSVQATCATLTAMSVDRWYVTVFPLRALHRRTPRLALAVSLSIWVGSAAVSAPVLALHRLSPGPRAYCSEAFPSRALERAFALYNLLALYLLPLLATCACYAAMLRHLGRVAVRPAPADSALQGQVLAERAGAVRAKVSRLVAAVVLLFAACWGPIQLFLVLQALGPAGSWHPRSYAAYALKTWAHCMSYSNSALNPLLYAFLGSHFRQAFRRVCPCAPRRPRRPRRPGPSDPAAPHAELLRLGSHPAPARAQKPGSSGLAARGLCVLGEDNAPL

Turning to `O=C(O)COCC(=O)O`, the Potency entry in [1], in [2], in [5], in experiment [6], in [7] and in experiment [8] was “inactive” each time. The Potency result in experiment [9], in experiment [10], in experiment [11], in experiment [12], in [13] and in [14] was “inactive” in each case. The Potency result in experiment [15], in experiment [16], in [17], in experiment [18] and in [19] was “inactive” in each case. Moreover, the outcome in experiment [3] and in experiment [4] was inactive.

Consider `CC(C)(O)c1ccccc1`, for which the Potency entry in experiment [1], in experiment [2], in experiment [20], in [5], in [6] and in experiment [7] was “inactive” throughout. For the same compound, the Potency entry in experiment [10], in experiment [12], in experiment [13], in experiment [15], in experiment [16] and in experiment [17] was “inactive” throughout. Besides, the Potency entry in experiment [18] and in experiment [19] was “inactive” in each case. Also, the result in experiment [4] was inactive.

For `CC(=O)Nc1ccc(C)cc1C`, the Potency result in experiment [1], in [2], in experiment [20], in experiment [6], in [7] and in experiment [8] was “inactive” each time. In addition, the Potency result in experiment [9], in [10], in [11], in experiment [12], in experiment [14] and in experiment [15] was “inactive” each time. Also, the Potency entry in experiment [16], in [17], in experiment [18] and in [19] was “inactive” each time. Further, the result in [4] was inactive.

In the case of `CC(=O)CC(c1ccc([N+](=O)[O-])cc1)c1c(O)c2ccccc2oc1=O` (centres undefined), the Potency entry in experiment [1], in [2], in experiment [20], in [5], in experiment [6] and in [7] was “inactive” in each case. The Potency entry in experiment [9], in [10], in experiment [11], in experiment [12], in experiment [14] and in experiment [15] was “inactive” each time. Moreover, the Potency entry in [16], in [18] and in [19] was “inactive” in each case. The result in experiment [4] was inactive.

For the compound `CCN(CC)CCOc1ccc(C(O)(Cc2ccc(Cl)cc2)c2ccc(C)cc2)cc1` (centres undefined), in experiment [1], the Potency was 26.6 µM (active). In addition, the Potency result in experiment [2], in experiment [20], in [5], in experiment [6], in experiment [7] and in experiment [8] was “inactive” throughout. Moreover, the Potency entry in experiment [10], in experiment [11], in experiment [17], in [18] and in [19] was “inactive” in each case.

In the case of `Cc1cc(=O)[nH]c(=O)[nH]1`, the Potency result in experiment [1], in experiment [2], in [20], in [5], in experiment [7] and in experiment [9] was “inactive” in each case. Moreover, the Potency entry in experiment [10], in [12], in experiment [13], in [15], in experiment [16] and in [18] was “inactive” throughout. Moreover, the result in experiment [4] was inactive.

As to `Cc1ccc2nc(N)[nH]c(=O)c2c1Sc1ccncc1`, the Potency result in [1], in experiment [2], in [20], in experiment [6], in [7] and in experiment [9] was “inactive” each time. Further, the Potency entry in experiment [11], in [12], in experiment [13], in experiment [14], in experiment [15] and in experiment [16] was “inactive” in each case. Besides, the Potency result in experiment [17], in experiment [18] and in experiment [19] was “inactive” each time. In experiment [4], the outcome was inactive.

In the case of `CC1=C(/C=C/C(C)=C\C=C\C(C)=C\C(=O)O)C(C)(C)CCC1`, the Potency entry in experiment [1], in [20], in [5], in [7], in [8] and in experiment [9] was “inactive” throughout. Moreover, the Potency result in experiment [17], in experiment [18] and in experiment [19] was “inactive” in each case. For the same compound, in experiment [2], the Potency was 54.5 µM (active). Besides, in experiment [4], the result was inactive.
